Only some compounds are listed: those with a hit (about 12% of all), similar ones and a draw of the others.
BAZ2B block = blocks human BAZ2B | Q9UIF8 | AlphaScreen BAZ2B-H3K14Ac peptide displacement | Potency, µM (series often up to 114 µM), for the others: top-dose activity change, negative = inhibition, usual class: inhibitors | 4.4% of 360,000 active | AID 504333; note: % is set by controls: 0 for no effect and ±100 for the full control effect; nearly all actives have a fitted effect of over 60% in size
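Inhibition is scored as reduced AlphaScreen emission. The BAZ2B/b-H3(5-23)K14Ac complex (50 nM each) in PBS pH 7.4, 0.01% Tween-20 meets compound (up to 110 uM) for 30 min at RT before bead addition.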
HP1b binding inh = HP1-beta chromodomain-methylated histone interaction inhibition | 0.56% of 390,000 active | AID 540317 | AlphaScreen HP1-beta / biotin-H3K9me3 peptide binding | Potency, µM (titrated, usually from 114 µM), inactives show at the top dose activity change, negative = inhibition, usual class: inhibitors | P83916; note: nearly all actives have a fitted effect of over 70% in size
Target sequence (P83916 whole entry, looked up): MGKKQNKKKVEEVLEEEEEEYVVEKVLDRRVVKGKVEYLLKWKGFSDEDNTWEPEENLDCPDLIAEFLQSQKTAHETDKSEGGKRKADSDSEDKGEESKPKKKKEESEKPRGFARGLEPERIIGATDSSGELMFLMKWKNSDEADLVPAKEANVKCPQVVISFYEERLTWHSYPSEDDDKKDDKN
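Compound inhibition of the preformed complex between 50 nM HP1-beta and 50 nM biotinylated H3K9me3 peptide was read by AlphaScreen. Buffer was PBS pH 7.4 with 0.01% Tween-20. Incubations ran 30 min at room temperature, with 10 ug/mL donor/acceptor beads.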
JMJD2A Tudor = inhibitors of human JMJD2A Tudor domain; O75164; AlphaScreen JMJD2A-Tudor / H3K4me3 peptide binding; 4.4% of 390,000 active; AID 504339; Potency, µM (titrated, usually from 114 µM), for the others: at the top dose activity change, negative = inhibition, most hits filed as inhibitors; note: % is set by controls: 0 for no effect and ±100 for the full control effect; nearly all actives have a fitted effect of over 50% in size
PLK1 PBD inh = blocks phosphopeptide binding to human PLK1 polo-box domain; AID 720504; Plk1 PBD binding of FITC phosphopeptide, fluorescence polarization; 2.8% of 360,000 active; Potency, µM, for the others: max response, negative = inhibition, hits mostly inhibitors; P53350; note: series mostly up to about 57 µM; % is set by controls: 0 for no effect and ±100 for the full control effect; nearly all actives have a fitted effect of over 65% in size
Sfp inh = inhibitors of Bacillus subtilis Sfp phosphopantetheinyl transferase. Q9F4F7. 3.5% of 310,000 active. Biochemical Sfp PPTase activity, qHTS. Potency, µM, without a hit: largest response in the series, negative = inhibition, actives largely listed as inhibitors;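 note: the enzyme is Sfp with the accession as filed and its product quenches rhodamine fluorescence; 0% = enzyme reaction without inhibitor and -100% = no enzyme wells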
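With Hepes-Na pH 7.6 buffer containing 10 mM MgCl2, Sfp (15 nM) modified BHQ-2-YbbR (12.5 uM) using rhodamine-CoA (5 uM). Two reads 30 minutes apart at 525/598 nm yielded each well's rate.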
G9a inh = inhibitors of human histone lysine methyltransferase G9a; Q96KQ7; G9a H3K9 monomethylation, AlphaScreen, 2 h; Potency, µM (top dose mostly 102 µM), inactives show top-dose activity, negative = inhibition, actives largely listed as inhibitors; 8.8% of 350,000 active; note: % is set by controls: 0 for no effect and ±100 for the full control effect; nearly all actives have a fitted effect of over 75% in size
Target sequence (Q96KQ7 913-1193 limits assumed): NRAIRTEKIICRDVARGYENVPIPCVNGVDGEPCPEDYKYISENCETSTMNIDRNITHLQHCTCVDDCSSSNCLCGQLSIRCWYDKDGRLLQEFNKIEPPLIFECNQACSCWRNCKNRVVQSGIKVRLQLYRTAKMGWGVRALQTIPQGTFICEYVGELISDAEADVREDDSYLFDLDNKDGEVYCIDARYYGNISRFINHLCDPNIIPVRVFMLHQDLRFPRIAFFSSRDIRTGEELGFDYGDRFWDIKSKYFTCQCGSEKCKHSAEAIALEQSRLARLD
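Chemiluminescent proximity detection of H3K9 monomethylation, read after 10 min bead incubation in the dark. Reaction: 20 nM G9a, 500 nM biotin-H3K9 peptide, 20 uM SAM cofactor, 2 h, room temperature, following 15 min enzyme-compound preincubation.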
The depositor's hits bear a star; [ ] = another dose, or the depositor's remark. Calls come from the whole dose curve; as a rule, active = well fitted curve in the direction sought with a large enough effect; inconclusive = small, poorly fitted or top-dose-only effect, or another doubt; inactive = no such curve, though single readings can be large; an effect the other way counts as inactive or inconclusive. Potency is the fitted concentration of half-maximal effect.

How did COc1cc(/C=C(\C#N)C(=O)Nc2ccccc2C(=O)O)cc(Cl)c1OC do in these assays?
BAZ2B block: -13%; HP1b binding inh: 1%; JMJD2A Tudor: -20%; PLK1 PBD inh: 21µM*; Sfp inh: 6%; G9a inh: -46%

Results for Cc1c(NC(=O)COC(=O)COc2ccc(Nc3ccccc3)cc2)c(=O)n(-c2ccccc2)n1C ?
BAZ2B block: inconclusive; HP1b binding inh: -10%; JMJD2A Tudor: -31%; PLK1 PBD inh: -9%; Sfp inh: -8%; G9a inh: 50µM*

How did O=C(O)C(=Cc1ccc([N+](=O)[O-])cc1)c1cccc(Cl)c1 do in these assays?
PLK1 PBD inh: -6%

What do the screens show for `CCC(CC)C(=O)NCc1nc2cccnc2n1Cc1ccc(F)cc1`?
BAZ2B block: -1%; HP1b binding inh: 8%[57 µM]; JMJD2A Tudor: -8%; G9a inh: 6%[59 µM]

Results for Cc1ccccc1N(C)C1=N[S+](=O)([O-])c2ccccc21 ?
JMJD2A Tudor: -20%

What do the screens show for `CCc1n[nH]c(=S)n1/N=C/C(C)=C\c1ccccc1`?
BAZ2B block: 56µM*; HP1b binding inh: 14%; JMJD2A Tudor: 25µM*; PLK1 PBD inh: -8%; Sfp inh: inconclusive; G9a inh: 7%[0.501 µM]

What do the screens show for `CCCCNC(=O)CN1C(=O)c2cccnc2Sc2ccccc21`?
BAZ2B block: 3%; HP1b binding inh: 60%; JMJD2A Tudor: -4%; G9a inh: -2%[59 µM]

Results for O=C(c1cc2ccccc2cc1O)N1CCN(c2ccccn2)CC1 ?
BAZ2B block: -5%; HP1b binding inh: -23%; JMJD2A Tudor: -25%; PLK1 PBD inh: -13%; Sfp inh: 6%; G9a inh: inconclusive

Results for O=C(CCl)c1ccc2[nH]c(=O)oc2c1 ?
BAZ2B block: inconclusive; HP1b binding inh: 47%; JMJD2A Tudor: -23%; PLK1 PBD inh: 7.5µM*; Sfp inh: -15%; G9a inh: 45µM*

Results for COc1ccc(NC(=O)CN2CCN(c3ccccc3F)CC2)cc1 ?
BAZ2B block: -24%; HP1b binding inh: 26%; JMJD2A Tudor: -1%; PLK1 PBD inh: -1%; Sfp inh: 6%; G9a inh: inconclusive

How did CCCN1C(=O)c2cc(C(=O)Nc3ccc(OC)cc3OC)ccc2C1Nc1ccc(OC)cc1OC (stereo not given) do in these assays?
BAZ2B block: inconclusive; HP1b binding inh: -20%; JMJD2A Tudor: 28µM*; PLK1 PBD inh: -8%; Sfp inh: 7%; G9a inh: 22µM*

Results for COc1cc(/C=N/n2c(-c3cc(C)[nH]n3)n[nH]c2=S)cc(OC)c1OC ?
BAZ2B block: -32%; HP1b binding inh: -22%; JMJD2A Tudor: 1.4µM*; PLK1 PBD inh: -8%; Sfp inh: 32µM*; G9a inh: 2.5µM*

Results for NC(N)=N/N=C/c1ccccc1 ?
BAZ2B block: -2%; HP1b binding inh: 5%; JMJD2A Tudor: -3%; PLK1 PBD inh: -2%; Sfp inh: 8%; G9a inh: 5%

Results for CCOc1ccc(CN(C(=O)/C=C/c2ccco2)C2CCS(=O)(=O)C2)cc1 (stereo not given) ?
BAZ2B block: inconclusive; HP1b binding inh: 20%; JMJD2A Tudor: -32%; PLK1 PBD inh: -25%; Sfp inh: inconclusive; G9a inh: 45µM*

Results for N#Cc1ccccc1OCC(=O)OCC(=O)NC1CCCC1 ?
BAZ2B block: 8%; HP1b binding inh: 12%; JMJD2A Tudor: -2%; PLK1 PBD inh: -7%; G9a inh: inconclusive
